A selection: hits, their analogues and other compounds. The true share with any hit is near 5.7%.
DAX1 inh-1: DAX1 (NR0B1) inhibition, primary screen. HEK293T StAR-luciferase reporter, SF-1/DAX-1 repression relief. inhibition, % at 6.8 µM. actives 1.1% (n = 370,000). AID 652010;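 active = inhibition above the mean over all tested compounds plus 3 SD, cut at about 3.6% in these data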;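 also: 0% = DAX-1 cells with DMSO and 100% = cells lacking DAX-1 with DMSO; higher inhibition means more luminescence from relief of DAX-1 repression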
hcDAF-12 act: activates DAF-12 receptor from parasite H. contortus; HEK293 hcDAF-12 lit1-tk-luc reporter, luminescence; 0% DMSO, 100% Δ7-dafachronic acid; activation, % at 6.8 µM; actives 1.4% (n = 370,000);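 active = activation above the mean of all tested compounds plus 3 SD, cut at about 5.5% in these data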;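 also: 100% = response to 3 µM Δ7-dafachronic acid high control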
AHR act: activators of human aryl hydrocarbon receptor | AHR-responsive luciferase reporter cells, luminescence | P35869 | activation, % at 5 µM | AID 2796 | actives 2.5% (n = 320,000); in the data active = activation above about 47%;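 also: 0% = vehicle wells and 100% = reference agonist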
DAX1 inh-2: inhibits human nuclear receptor DAX1. P51843. HEK293 Gal4-DAX1 luciferase reporter, luminescence. inhibition, % at 6.75 µM. actives 0.99% (n = 340,000);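 active = inhibition above the mean over all tested compounds plus 3 SD, cut at about 4.2% in these data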;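 also: 0% = DAX1-transfected cells with DMSO and 100% = empty-vector control cells with DMSO; inhibition shows as a rise in luminescence from relieved DAX1 repression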
Target sequence (P51843 207-470 limits assumed): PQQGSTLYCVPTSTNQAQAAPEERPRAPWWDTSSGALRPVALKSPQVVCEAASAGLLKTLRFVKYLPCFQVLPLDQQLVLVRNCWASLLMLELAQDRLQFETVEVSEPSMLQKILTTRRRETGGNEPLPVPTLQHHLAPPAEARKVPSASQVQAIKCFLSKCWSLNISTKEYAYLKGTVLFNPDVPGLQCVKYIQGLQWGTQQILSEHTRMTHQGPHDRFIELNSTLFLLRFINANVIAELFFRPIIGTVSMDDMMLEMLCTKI
ssDAF-12 act: activates DAF-12 receptor from parasite S. stercoralis; HEK293 ssDAF-12/GRIP1 lit1-tk-luc reporter, luminescence; % of 3 µM dafachronic acid response; activation, % at 6.8 µM; actives 1% (n = 370,000); AID 652126;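 active = activation above the mean over all tested compounds plus 3 SD, cut at about 0.9% in these data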;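 also: 0% = DMSO-only wells and 100% = 3 µM delta7-dafachronic acid wells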
hgDAF-12 ag: hgDAF-12 agonism, primary luciferase screen; HEK293 GAL4-hgDAF12 UAS-luciferase reporter, agonist luminescence; normalized to butyrate control; activation, % at 6.8 µM; actives 1.8% (n = 370,000); AID 687014;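 active = activation above a cutoff set at the mean of all screened compounds plus 3 SD, cut at about 10% in these data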;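 also: 0% = DMSO wells and 100% = sodium butyrate wells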
An asterisk follows results filed as active; · = no result given.

SMILES | DAX1 inh-1 | hcDAF-12 act | AHR act | DAX1 inh-2 | ssDAF-12 act | hgDAF-12 ag
O=Nc1ccc(O)c2ncccc12 | -3 | -1 | 2 | -2 | -2 | -12
CC(=O)OC(C(=O)N1CCN(c2ccccc2F)CC1)c1ccccc1 (configuration not stated) | 0 | -2 | -2 | 0 | -1 | -2
CCCCn1c(N)c(N(CCOC)C(=O)CC(NC(=O)c2ccccc2)c2ccccc2)c(=O)[nH]c1=O (configuration not stated) | 1 | 0 | 0 | 1 | -1 | 1
O=C(Nc1cccc(-c2nc3cccnc3s2)c1)c1ccc(Cl)nc1 | 0 | 1 | 68* | 2 | 0 | 6
CCn1c(SCC(=O)NCCc2ccc(OC)c(OC)c2)nc2c([nH]c3ccccc32)c1=O | 0 | 4 | · | 0 | 1 | 3
O=C(/C=C(\Nc1cccc(Cl)c1)c1ccccc1)c1ccccc1 | 3.7* | 0 | · | · | 0 | 7
Cn1cc(/C=C2\SC(=S)N(NC(=O)c3ccccc3)C2=O)c2ccccc21 | -1 | 4 | 21 | 0 | 1.0* | 1
O=C1C2C3C=CC(C4CC34)C2C(=O)N1/N=C/c1ccc([N+](=O)[O-])s1 (configuration not stated) | 0 | -1 | 11 | 1 | -1 | 6
CCOC(=O)c1c(C)n(C)c2ccc(OC(=O)c3ccc(N4C(=O)CCC4=O)cc3)cc12 | 0 | -2 | 9 | 0 | -2 | 2
Cc1ccsc1C(=O)OCc1cc(=O)n2ccsc2n1 | 4.3* | 2 | -1 | 2 | 0.9* | 13*
N#Cc1c(-c2ccccc2)nc(N2CCN(Cc3ccccc3)CC2)[nH]c1=O | 0 | -1 | 2 | 2 | -1 | -2
Cc1cccc(NC(=S)/N=C(\N)Nc2nc(C)c3ccccc3n2)c1 | 0 | -2 | 69* | -1 | -2 | 0
O=C(Cn1c(SCC(=O)NC2CCCC2)nnc1-c1ccncc1)Nc1ccc2c(c1)OCO2 | -1 | -1 | 66* | -1 | -1 | 0
COc1ccc(-c2noc(-c3cc4ccccc4oc3=O)n2)cc1 | · | · | -2 | · | · | ·
COc1cccc(N2C(=O)CC(Sc3nc(C)cc(C)n3)C2=O)c1 (configuration not stated) | 0 | -1 | -1 | -1 | -1 | 1
O=C(Nc1ccc(O)c(-c2nc3ccccc3s2)c1)c1cc(=O)c2ccccc2o1 | 0 | 0 | 2 | -1 | -1 | 0
CCCNC(=O)/C=C/c1ccc(C(C)C)cc1 | 1 | 0 | 20 | 5.0* | -1 | 7
CC(OC(=O)Cn1cnc2c1c(=O)n(C)c(=O)n2C)C(=O)c1ccccc1 (configuration not stated) | 1 | -1 | 1 | 2 | -1 | -2
COC(=O)CSc1cc(SCC(=O)OC)c(C#N)c(SCC(=O)OC)c1 | 0 | -1 | -1 | 2 | -1 | -1
CCOc1ccc(NS(=O)(=O)c2cc(NC(=O)CCC(=O)c3cccs3)ccc2Cl)cc1 | 0 | -4 | 1 | 5.8* | -2 | -3
Cc1ccc(-c2cc(C(=O)N/N=C/c3c(C)nn(C)c3C)c3ccccc3n2)cc1C | 0 | 1 | 61* | 1 | 0 | 1
O=C1c2ccccc2NC(c2cccc(Cl)c2)N1N=C1CCCCCC1 (configuration not stated) | 2 | 2 | 13 | 4.9* | -1 | 7
Cc1cc(Oc2ccc(=O)[nH]n2)nc(Cl)n1 | 0 | 1 | 10 | 0 | -2 | 4
COc1cccc(/C=N\NC(=O)c2sc(N)nc2C)c1OC | -1 | 0 | 60* | 1 | -1 | -1
COc1cccc(NC(=O)c2oc3ccccc3c2NC(C)=O)c1 | · | · | 29 | 2 | · | ·
SMILES | DAX1 inh-1 | hcDAF-12 act | AHR act | DAX1 inh-2 | ssDAF-12 act | hgDAF-12 ag
CC1=NN(c2ccc(Br)cc2)C(=O)/C1=C/c1cccs1 | 0 | 5 | 44 | 1 | 0 | 0
CCOC(=O)c1[nH]c2ccccc2c1N=CN(C)C | 0 | 5 | 16 | 1 | -1 | 2
COc1cccc(/C=C/C(=O)c2ccc3c(c2)OCCO3)c1OC | 0 | 0 | 7 | 0 | -1 | 10*
COc1ccc(/C=N/NC(=O)c2ccc(NS(=O)(=O)c3cccs3)cc2)cc1 | 0 | 0 | 5 | 0 | 1 | 7
Cn1c(SCC(=O)Nc2ccc(F)cc2F)nnc1-c1cccnc1 | 1 | -2 | 48* | 3 | -1 | 2
N#Cc1ccc(-c2nc3c4ccccc4ccn3c2Cc2ccccc2C(F)(F)F)cc1 | -2 | 4 | · | · | 0 | 9
O=c1c2cc3cc(Cl)ccc3nc2ncn1Cc1ccc(Oc2ccccc2)cc1 | -1 | 5.9* | · | · | -1 | -1
O=C(/C=C/c1ccco1)NC(=S)Nc1ccc(O)c(-c2nc3ccccc3s2)c1 | 0 | 0 | 80* | -1 | -1 | 4
CCCCSc1nnc(-c2cc3c(C(F)(F)F)nn(C)c3s2)n1C | 0 | -2 | 3 | 0 | -1 | -3
COc1ccc(OC)c(C2c3[nH]c4ccccc4c3C[C@H]3C(=O)N(C4CC4)CC(=O)N23)c1 (some centres not stated) | 0 | 5.8* | 8 | 0 | 0 | 2
COc1ccc(N/C=C/C(=O)c2ccc(C)cc2)c([N+](=O)[O-])c1 | 3.6* | 1 | -5 | 3 | 0 | 7
Cc1ccc(-c2[nH]c3ccccc3c2SCCN)cc1 | 1 | 6.0* | 46 | 2 | 1.2* | 4
N#Cc1ccc(Oc2ccc(-c3nc4ccccc4nc3-c3ccccc3)cc2)cc1C#N | 0 | -2 | 8 | 0 | -2 | 2
CC(C)(C)c1ccc(C(=O)N/C(=C\c2cccc([N+](=O)[O-])c2)C(=O)Nc2cccc(C(=O)O)c2)cc1 | 0 | -1 | 67* | -2 | -1 | 2
CCOC(=O)C1(CCOc2ccccc2)CCN(Cc2ccc3c(c2)OCCO3)CC1 | -1 | -3 | -2 | -2 | -2 | -3
Fc1cccc(NCc2cn3ccccc3n2)c1 | 4 | 4 | 16 | 1 | 1 | 11*
Cc1ccc(NC(=O)Cn2ncn3c(cc4ccccc43)c2=O)cc1F | 0 | 1 | 10 | 0 | 0 | 3
O=C(Nc1cnccn1)Nc1ccccc1F | 1 | -2 | 61* | 0 | -1 | 2
Cc1ccc(S(=O)(=O)NCC(=O)OC(C(=O)c2ccccc2)c2ccccc2)cc1 (configuration not stated) | 0 | 1 | 0 | 0 | -2 | 1
Cc1ccc(C)c(NC(=O)c2cc(-c3cccnc3)nc3ccccc23)c1 | 1 | 0 | 5 | 6.3* | -1 | -1
Cc1cc2cccc(C)c2nc1SCC(=O)NNC(=O)c1ccco1 | -1 | -1 | 52* | 0 | -1 | 5
COc1ccccc1Nc1nc(NCC(C)C)nc(N)c1[N+](=O)[O-] | 0 | -4 | 79* | -2 | -1 | -1
N#Cc1cc(-c2ccccc2)c[nH]c1=O | 0 | 1 | 0 | 5.3* | -1 | 0
Cc1ccc2[nH]c(CCN(C)C)c(CN3CCOCC3)c2c1 | -1 | 1 | 1 | 2 | -1 | -1
CC(C)C[C@H]1CNC(=S)N1CC1CCN(CCC23CC4CC(CC(C4)C2)C3)CC1 | -1 | -2 | · | -1 | -1 | -3
O=C(NCCc1ccccc1)c1cccnc1 | 1 | 1 | 2 | 2 | -1 | 11*

Bioassay records deposited in PubChem BioAssay by The Scripps Research Institute Molecular Screening Center.
